Laboratory results taken from PubChem BioAssay.
Unmarked numbers belong to inactive results. For some of these results: Measured potencies and affinities stand elsewhere. The source made the active and inactive calls. Unless noted, how the calls were made is not given here.

How the values were obtained:
[1] = antimalarial activity against Dd2 strain (AID 2302;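 active means growth inhibition above 50% at the single 2 µM test dose, taken to imply half-maximal potency below 2 µM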;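 further: 0% = DMSO untreated growth and 100% = chloroquine plus artemisinin killed control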); settings: P. falciparum Dd2 in RBCs, LDH growth readout, 72 h; at 2 µM; hits give high values
[2] = HepG2 cytotoxicity, primary screen, cytotoxicity control for P. falciparum antimalarial project, cell-based, ATP luminescence (AID 2303;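 active means inhibition above 50%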;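 further: 0% = DMSO wells and 100% = digitonin-killed cells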); settings: HepG2 viability, 24-48 h, at 10 µM, hits give high values
[3] = target: L-lactate dehydrogenase (Plasmodium falciparum (isolate CDC / Honduras)) (UniProt Q27743); assay: PfLDH activity inhibition – cell lysate, 3D7 strain, counter-screen for P. falciparum growth inhibition project (AID 2304);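 further: 0% = vehicle and 100% = reference inhibitor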; settings: P. falciparum 3D7 crude extract, LDH APAD/NBT absorbance; at 2 µM; hits give high values
[4] = inhibition of 3D7 malaria parasite growth – strain 3D7 (AID 2306);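 further: 0% = DMSO wells and 100% = chloroquine plus artemisinin control wells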; settings: P. falciparum 3D7 erythrocytic growth, LDH absorbance, 72 h; at 2 µM; hits give high values
[5] = target: Calcium-dependent protein kinase 1 (Plasmodium falciparum (isolate 3D7)) (UniProt P62344); assay: PfCDPK1 kinase inhibitors, biochemical, TCAMS library (AID 1159585; cut-off not given, nearly all actives have IC50 up to about 0.98 µM;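 further: inhibitors leave more ATP so luminescence rises with inhibition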); settings: recombinant PfCDPK1, Kinase-Glo ATP depletion luminescence
[6] = target: Plasmodium falciparum protein kinase 6 (PK6, PF3D7_1337100) (UniProt Q8IDW1); assay: PfPK6 kinase inhibitors, biochemical, TCAMS library (AID 1159586); settings: recombinant PfPK6, Kinase-Glo ATP depletion luminescence
[7] = target: Protein kinase 7 (PK7), Plasmodium falciparum 3D7 (PF3D7_0213400) (UniProt Q7YTF7); assay: inhibition of Plasmodium PK7 catalytic activity – biochemical, TCAMS antimalarial set, Kinase-Glo luminescence (AID 1159587); settings: recombinant PfPK7, Kinase-Glo ATP depletion luminescence
[8] = target: Calcium-dependent protein kinase 4 (Plasmodium falciparum (isolate 3D7)) (UniProt Q8IBS5); assay: PfCDPK4 kinase inhibitors, biochemical, TCAMS library (AID 1159588; cut-off not given, nearly all actives have IC50 up to about 0.91 µM); settings: recombinant PfCDPK4, Kinase-Glo ATP depletion luminescence
Chain of Calcium-dependent protein kinase 4 (Plasmodium falciparum (isolate 3D7)) (Q8IBS5 whole entry, looked up): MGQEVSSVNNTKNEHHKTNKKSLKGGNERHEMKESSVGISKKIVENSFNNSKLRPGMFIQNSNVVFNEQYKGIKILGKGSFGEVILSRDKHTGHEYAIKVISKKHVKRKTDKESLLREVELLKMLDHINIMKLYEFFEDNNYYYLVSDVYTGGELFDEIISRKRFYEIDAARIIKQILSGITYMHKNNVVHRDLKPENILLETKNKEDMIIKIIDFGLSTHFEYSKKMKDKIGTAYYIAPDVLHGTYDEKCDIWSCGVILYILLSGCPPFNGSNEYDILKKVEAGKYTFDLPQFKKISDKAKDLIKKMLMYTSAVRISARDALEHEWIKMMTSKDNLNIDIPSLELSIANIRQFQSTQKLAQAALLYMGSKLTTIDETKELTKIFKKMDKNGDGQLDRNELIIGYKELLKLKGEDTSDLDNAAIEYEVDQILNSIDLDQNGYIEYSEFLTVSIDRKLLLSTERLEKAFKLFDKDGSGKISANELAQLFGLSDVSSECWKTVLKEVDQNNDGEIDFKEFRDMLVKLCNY

Chain of L-lactate dehydrogenase (Plasmodium falciparum (isolate CDC / Honduras)) (Q27743 whole entry, looked up): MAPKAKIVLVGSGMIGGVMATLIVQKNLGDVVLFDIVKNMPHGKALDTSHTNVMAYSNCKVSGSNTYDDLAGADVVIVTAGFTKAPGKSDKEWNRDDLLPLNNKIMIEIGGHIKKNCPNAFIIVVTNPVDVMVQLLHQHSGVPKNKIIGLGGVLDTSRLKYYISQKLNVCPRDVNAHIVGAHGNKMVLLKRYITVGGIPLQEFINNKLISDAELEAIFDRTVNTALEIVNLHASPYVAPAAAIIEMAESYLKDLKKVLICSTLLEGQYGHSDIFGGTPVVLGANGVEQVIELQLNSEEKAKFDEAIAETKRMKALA
Chain of Calcium-dependent protein kinase 1 (Plasmodium falciparum (isolate 3D7)) (P62344 whole entry, looked up): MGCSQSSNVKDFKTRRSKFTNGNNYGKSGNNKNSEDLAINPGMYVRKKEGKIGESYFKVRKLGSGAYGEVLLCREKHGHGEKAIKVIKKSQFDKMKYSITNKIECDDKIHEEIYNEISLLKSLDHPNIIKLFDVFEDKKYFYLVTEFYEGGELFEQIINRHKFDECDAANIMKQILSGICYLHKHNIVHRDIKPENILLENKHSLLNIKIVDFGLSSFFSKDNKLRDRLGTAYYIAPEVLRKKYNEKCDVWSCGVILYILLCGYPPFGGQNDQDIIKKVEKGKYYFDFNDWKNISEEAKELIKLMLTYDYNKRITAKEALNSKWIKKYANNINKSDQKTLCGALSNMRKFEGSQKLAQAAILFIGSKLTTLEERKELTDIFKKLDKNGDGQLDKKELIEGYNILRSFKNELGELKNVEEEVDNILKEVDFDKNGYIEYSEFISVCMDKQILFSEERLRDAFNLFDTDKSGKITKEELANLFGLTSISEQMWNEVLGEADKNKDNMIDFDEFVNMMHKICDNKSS
Chain of Protein kinase 7 (PK7), Plasmodium falciparum 3D7 (PF3D7_0213400) (Q7YTF7 1-343): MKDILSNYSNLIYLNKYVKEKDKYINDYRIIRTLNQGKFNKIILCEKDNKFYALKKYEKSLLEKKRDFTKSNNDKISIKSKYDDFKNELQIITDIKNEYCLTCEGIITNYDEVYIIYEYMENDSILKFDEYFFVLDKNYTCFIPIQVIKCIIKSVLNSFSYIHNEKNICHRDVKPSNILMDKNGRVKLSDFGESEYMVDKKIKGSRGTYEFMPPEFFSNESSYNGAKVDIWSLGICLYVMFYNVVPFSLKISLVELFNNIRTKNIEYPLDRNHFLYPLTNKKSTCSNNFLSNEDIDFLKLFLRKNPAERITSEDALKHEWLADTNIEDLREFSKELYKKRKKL
Chain of Plasmodium falciparum protein kinase 6 (PK6, PF3D7_1337100) (Q8IDW1 1-305): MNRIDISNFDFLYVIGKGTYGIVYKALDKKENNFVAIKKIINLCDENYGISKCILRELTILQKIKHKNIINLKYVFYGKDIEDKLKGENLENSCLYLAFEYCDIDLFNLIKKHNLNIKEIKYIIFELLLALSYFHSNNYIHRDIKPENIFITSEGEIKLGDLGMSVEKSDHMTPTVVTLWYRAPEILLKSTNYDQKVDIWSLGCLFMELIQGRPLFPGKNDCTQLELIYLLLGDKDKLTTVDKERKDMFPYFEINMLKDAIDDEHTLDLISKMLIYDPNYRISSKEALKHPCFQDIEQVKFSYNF

SMILES: COc1ccc(-c2cnc(NCc3ccccc3)nc2)cc1CNC1CCN(C)CC1
- growth inhibition [1]: 64% (active)
- inhibition [2]: 19%
- inhibition [3]: 1%
- growth inhibition [4]: 96% (active)
- outcome [5]: inactive
- outcome [6]: inactive
- outcome [7]: inactive
- outcome [8]: inactive

SMILES: CC(CNCc1cn(Cc2cc(Br)cc(Br)c2)c2ccccc12)CNc1cc(=O)c2ccccc2[nH]1 (stereo not given)
- growth inhibition [1]: 50% (active)
- inhibition [2]: 10%
- inhibition [3]: 6%
- growth inhibition [4]: 100% (active)
- outcome [5]: inactive
- outcome [6]: inactive
- outcome [7]: inactive
- outcome [8]: inactive

SMILES: CC(C)(C)C(=O)Nc1ccccc1Oc1ccc(Cl)cc1
- growth inhibition [1]: 96% (active)
- inhibition [2]: 54% (active)
- inhibition [3]: 7%
- growth inhibition [4]: 92% (active)
- outcome [5]: inactive
- outcome [6]: inactive
- outcome [7]: inactive
- outcome [8]: inactive

SMILES: COc1cc(NC(=O)C(c2ccc(Cl)cc2)C(C)C)cc(OC)c1OC (stereo not given)
- growth inhibition [1]: 100% (active)
- inhibition [2]: 10%
- inhibition [3]: -1%
- growth inhibition [4]: 101% (active)
- outcome [5]: inactive
- outcome [6]: inactive
- outcome [7]: inactive
- outcome [8]: inactive

SMILES: CNC(=O)c1cncc(/C=C/c2ccccc2S(N)(=O)=O)c1
- growth inhibition [1]: 77% (active)
- inhibition [2]: 17%
- inhibition [3]: -1%
- growth inhibition [4]: 100% (active)
- outcome [5]: inactive
- outcome [6]: inactive
- outcome [7]: inactive
- outcome [8]: inactive

SMILES: COc1cc2c(cc1O)[C@@H]1[C@H](O)[C@@H](O)C=C3CCN(C2)[C@H]31
- growth inhibition [1]: 31%
- inhibition [2]: 18%
- inhibition [3]: 3%
- growth inhibition [4]: 90% (active)
- outcome [5]: inactive
- outcome [6]: inactive
- outcome [7]: inactive
- outcome [8]: inactive

SMILES: O=C(Nc1ccccc1F)N(CCCn1ccnc1)Cc1csc(-c2ccc(CNCc3ccccc3)cc2)n1
- growth inhibition [1]: 26%
- inhibition [2]: 24%
- inhibition [3]: 2%
- growth inhibition [4]: 93% (active)
- outcome [5]: inactive
- outcome [6]: inactive
- outcome [7]: inactive
- outcome [8]: inactive

SMILES: CCOc1ccc2nc(N(CCCn3ccnc3)C(=O)C=Cc3cccs3)sc2c1
- growth inhibition [1]: 97% (active)
- inhibition [2]: -1%
- inhibition [3]: -1%
- growth inhibition [4]: 97% (active)
- outcome [5]: inactive
- outcome [6]: inactive
- outcome [7]: inactive
- outcome [8]: inactive

SMILES: OC[C@H](Nc1nc(C(Oc2ccccc2)c2ccccc2)nc2[nH]ncc12)c1ccccc1 (stereo not given in full)
- growth inhibition [1]: 45%
- inhibition [2]: 0%
- inhibition [3]: -4%
- growth inhibition [4]: 98% (active)
- outcome [5]: inactive
- outcome [6]: inactive
- outcome [7]: inactive
- outcome [8]: inactive

SMILES: CNCc1ccc(CN(C)c2nc(N)c3cc(OC)c(OC)cc3n2)cc1
- growth inhibition [1]: 3%
- inhibition [2]: 12%
- inhibition [3]: 5%
- growth inhibition [4]: 96% (active)
- outcome [5]: inactive
- outcome [6]: inactive
- outcome [7]: inactive
- outcome [8]: inactive

SMILES: Cc1cc(=O)c(-c2ccc(Oc3ccc(Cl)cc3Cl)cc2)c(C)[nH]1
- growth inhibition [1]: 73% (active)
- inhibition [2]: -1%
- inhibition [3]: -2%
- growth inhibition [4]: 93% (active)
- outcome [5]: inactive
- outcome [6]: inactive
- outcome [7]: inactive
- outcome [8]: inactive

SMILES: Cc1cc(NC2CCN(Cc3ccccc3)CC2)nc(NCCCCc2ccccc2)n1
- growth inhibition [1]: 60% (active)
- inhibition [2]: 65% (active)
- inhibition [3]: 2%
- growth inhibition [4]: 100% (active)
- outcome [5]: inactive
- outcome [6]: inactive
- outcome [7]: inactive
- outcome [8]: inactive

SMILES: CC(C)(C)CCN1CCC(CNC(=O)c2cc(-c3cccc(C(F)(F)F)c3)cs2)C1 (stereo not given)
- growth inhibition [1]: 13%
- inhibition [2]: 47%
- inhibition [3]: -1%
- growth inhibition [4]: 93% (active)
- outcome [5]: inactive
- outcome [6]: inactive
- outcome [7]: inactive
- outcome [8]: inactive

SMILES: CCc1ccc(S(=O)(=O)Nc2ccc(CCN3CCC(N4CCCCC4)CC3)cc2)cc1
- growth inhibition [1]: 13%
- inhibition [2]: 35%
- inhibition [3]: -2%
- growth inhibition [4]: 100% (active)
- outcome [5]: inactive
- outcome [6]: inactive
- outcome [7]: inactive
- outcome [8]: inactive

SMILES: Cc1c2ccc(N(C)c3ccnc(Nc4ccc5c(c4)nc(NC(C)C)n5C)n3)cc2nn1C
- growth inhibition [1]: 100% (active)
- inhibition [2]: 2%
- inhibition [3]: -4%
- growth inhibition [4]: 100% (active)
- outcome [5]: inactive
- outcome [6]: inactive
- outcome [7]: inactive
- outcome [8]: inactive

SMILES: Cn1nc(-c2ccccc2F)c2cc(C(=O)NC3CCN(Cc4ccccc4)CC3)sc21
- growth inhibition [1]: 34%
- inhibition [2]: 5%
- inhibition [3]: 3%
- growth inhibition [4]: 97% (active)
- outcome [5]: inactive
- outcome [6]: inactive
- outcome [7]: inactive
- outcome [8]: inactive

SMILES: O=C(NC1CCN(CCCc2ccccc2)CC1)c1ccc(-c2cccc(C(F)(F)F)c2)s1
- growth inhibition [1]: 47%
- inhibition [2]: 93% (active)
- inhibition [3]: 1%
- growth inhibition [4]: 95% (active)
- outcome [5]: inactive
- outcome [6]: inactive
- outcome [7]: inactive
- outcome [8]: inactive

SMILES: O=C(c1ccc(-c2ccc(-c3nc4ccc(C(F)(F)F)cc4[nH]3)s2)cc1)N1CCN(CCc2ccccc2)CC1
- growth inhibition [1]: 60% (active)
- inhibition [2]: 23%
- inhibition [3]: -5%
- growth inhibition [4]: 98% (active)
- outcome [5]: inactive
- outcome [6]: inactive
- outcome [7]: inactive
- outcome [8]: inactive

SMILES: CCOC(=O)c1sc(C(C)Nc2ccccc2)nc1-c1ccccc1 (stereo not given)
- growth inhibition [1]: 91% (active)
- inhibition [2]: -8%
- inhibition [3]: 5%
- growth inhibition [4]: 95% (active)
- outcome [5]: inactive
- outcome [6]: inactive
- outcome [7]: inactive
- outcome [8]: inactive

SMILES: O=C(/C=C/c1ccc(Cl)cc1)NCCCCCN1CCCC(C(=O)Nc2cccc(Cl)c2)C1 (stereo not given)
- growth inhibition [1]: 4%
- inhibition [2]: 21%
- inhibition [3]: 0%
- growth inhibition [4]: 96% (active)
- outcome [5]: inactive
- outcome [6]: inactive
- outcome [7]: inactive
- outcome [8]: inactive
